Hits are enriched below; roughly 4.9% of the tested compounds scored in any of these assays.
Mdm2-MdmX inh = human Mdm2/MdmX binding inhibition; SaOS-2 split-luciferase Mdm2/MdmX complementation, luminescence; 330,000 compounds, 3% hits; O15151+Q00987; inhibition, % at 8 µM;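 active = inhibition of at least 50% at 8 µM in the primary screen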
Beta cell apopt = beta cell apoptosis inhibition; INS-1E cytokine-induced death, ATP luminescence, 48 h; percent of positive-control rescue, neutral wells zero; protection from apoptosis, % (no concentration beside the values); 300,000 compounds, 0.8% hits;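 active = Every replicate reaches about 75%, or at least half do and their mean reaches it too, limit read from the data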;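 also: 0% = cytokine-treated negative control wells and 100% = positive control rescue; higher means more ATP so stronger rescue from cytokine killing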
PP1 inh = PP1-alpha (human) inhibition in PP5 counter-screen; purified PP1alpha, OMFP fluorescence; AID 2235; P62136; inhibition, % at 6.7 µM; 320,000 compounds, 0.9% hits;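 active = inhibition above the mean inhibition of all tested compounds plus 3 SD, computed separately for each screening campaign, cut at about 15% in these data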
Target sequence (P62136 whole entry, looked up): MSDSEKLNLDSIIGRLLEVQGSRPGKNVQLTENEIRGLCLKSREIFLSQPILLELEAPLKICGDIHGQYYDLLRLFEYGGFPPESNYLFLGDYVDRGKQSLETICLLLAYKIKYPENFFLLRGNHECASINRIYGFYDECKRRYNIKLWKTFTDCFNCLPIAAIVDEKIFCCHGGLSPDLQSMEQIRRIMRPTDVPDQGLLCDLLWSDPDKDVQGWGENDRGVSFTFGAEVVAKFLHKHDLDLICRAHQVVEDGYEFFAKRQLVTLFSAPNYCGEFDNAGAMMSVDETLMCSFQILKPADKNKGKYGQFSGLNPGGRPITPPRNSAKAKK
Calb FLC = C. albicans growth modulation with fluconazole; C. albicans CaCi-2 (fluconazole-resistant clinical isolate) + fluconazole, Alamar Blue growth, 48 h; 300,000 compounds, 0.57% hits; growth inhibition, % (test concentration not listed); AID 1979;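 active = growth inhibition above about 58% in most replicates, limit read from the data, passing the limit was not always enough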;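 also: all wells also contain fluconazole at 8 µg/ml as a sub-toxic cotreatment; 0% = median of DMSO wells and 100% = median of geldanamycin control wells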
CSC inhib = blocks cancer stem cells. cancer stem cell-like cells viability, luminescence. inhibition, % at 7.5 µM. 300,000 compounds, 1.1% hits. AID 2717; in the data active = inhibition above about 75%; tested in HMLE shEcad cells
PP5 inh = blocks human protein phosphatase 5 activity. inhibition, % at 6.7 µM. 320,000 compounds, 0.18% hits. purified PP5c, OMFP substrate fluorescence. P53041. AID 1987;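 active = inhibition above the campaign's mean inhibition across all tested compounds plus 3 SD, cut at about 9.5% in these data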;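 also: 0% = DMSO only and 100% = 100 µM cantharidin control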
Mdm2 MdmX conf = confirmation of human Mdm2/MdmX interaction inhibitors; shares compounds with Mdm2-MdmX inh; Mdm2-MdmX binding, luminescent assay; inhibition, % at 8 µM; 10,000 compounds, 55% hits; AID 489028; in the data active = inhibition above about 40%
Full FLuc ctr = counter-screen for Mdm2/MdmX inhibitors: full-length luciferase. SaOS-2 full-length luciferase counterscreen, luminescence. shares compounds with Mdm2-MdmX inh. inhibition, % at 8 µM. 6,200 compounds, 77% hits;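 active = mean inhibition at 8 µM reaching about 37%, which flags the compound as non-specific, limit read from the data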;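 also: p53-null SaOS-2 cells with luciferase driven by a doxycycline-inducible promoter; compound on cells about two nights before reading with doxycycline added after day one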
Starred values were filed as active, the others as inactive.

`CCOC(=O)c1c(NC(=O)C2=C(C)NC(=S)NC2c2ccc(CC)cc2)sc(C)c1C` (stereo not drawn) gave Mdm2-MdmX inh 64*, Beta cell apopt 5, PP1 inh 12, Calb FLC -7, CSC inhib 20, PP5 inh -7 and Mdm2 MdmX conf 18.
Screening C[C@@H]1CC=C[C@H]2[C@H]1C(=O)N(Cc1ccccc1)[C@H]2c1ccc(C(F)(F)F)cc1 returned Mdm2-MdmX inh 9, Beta cell apopt -3, PP1 inh 5, Calb FLC -5, CSC inhib 15 and PP5 inh 6.
Screening Cc1cccc(NC(=O)Cn2cnc3c(oc4ccccc43)c2=O)c1C returned Mdm2-MdmX inh 64*, Beta cell apopt -3, PP1 inh 3, Calb FLC -7, CSC inhib -8, PP5 inh 2 and Mdm2 MdmX conf 0.
For CCOc1cc(C2c3c(n[nH]c3C)C(=O)N2c2ccc(C)cc2)ccc1O (stereo not drawn) the results were Mdm2-MdmX inh 4, Beta cell apopt -3, PP1 inh 0, Calb FLC 22, CSC inhib -15 and PP5 inh 0.
Screening N#CC(C#N)=c1ccc2c(c1)N1C(c3ccccc3)=CC(c3ccccc3)C3CCCCC31N=2 (stereo not drawn) returned Mdm2-MdmX inh 61*, Beta cell apopt 0, PP1 inh -9, Calb FLC 15, CSC inhib 6, PP5 inh -4 and Mdm2 MdmX conf 32.
COc1ccc(/C=C2/SC(=O)N(CCC(=O)Nc3ccccc3)C2=O)cc1OC was read as Mdm2-MdmX inh 75*, Beta cell apopt 3, PP1 inh 6, Calb FLC 1, CSC inhib 1, PP5 inh 2, Mdm2 MdmX conf 26 and Full FLuc ctr 82*.
For COc1cc(C(=S)N2CCCCC2)ccc1OCC(=O)Nc1ccc(F)cc1 the results were Mdm2-MdmX inh 1, Beta cell apopt -1, PP1 inh 0, Calb FLC 6, CSC inhib -11 and PP5 inh 0.
Screening Cc1ccc(OCc2cc(C(=O)N3CC4C[C@@H]5CC3C[C@H](C4)C5)no2)cc1C returned Mdm2-MdmX inh -24, Beta cell apopt -1, PP1 inh -4, Calb FLC 0, CSC inhib -7 and PP5 inh -1.
Screening COc1ccc(-c2c(-c3cc(OC)cc(OC)c3)n(C)c3ccc(-c4ccc(S(N)(=O)=O)cc4)cc23)cc1 returned Mdm2-MdmX inh 57*, Beta cell apopt -3, PP1 inh -2, CSC inhib 2, PP5 inh -2, Mdm2 MdmX conf 40 and Full FLuc ctr 80*.
CC1=NN(c2ccc(C)c(C)c2)C(=O)/C1=C\C=C\c1ccc([N+](=O)[O-])o1 was read as Mdm2-MdmX inh 77*, Beta cell apopt 84*, PP1 inh 3, Calb FLC 2, CSC inhib -14, PP5 inh 1, Mdm2 MdmX conf 57* and Full FLuc ctr 41*.
For Cc1ccc(S(=O)(=O)CCC(=O)N(CCCN2CCOCC2)c2nc3ccccc3s2)cc1 the results were Mdm2-MdmX inh 64*, PP1 inh -2, Calb FLC 13, CSC inhib 9, PP5 inh 1 and Mdm2 MdmX conf 33.
For COc1ccc(-c2cn[nH]c2-c2ccc(OCc3ccc([N+](=O)[O-])cc3)cc2O)cc1OC the results were Mdm2-MdmX inh 30, Beta cell apopt 17, PP1 inh 2, Calb FLC -10 and PP5 inh 6.
Screening CCc1ccc(NC(=O)COc2ccc(/C=C(/C#N)c3nc4ccccc4[nH]3)cc2OC)cc1 returned Mdm2-MdmX inh 100*, PP1 inh 13, Calb FLC 10, CSC inhib 4, PP5 inh 2, Mdm2 MdmX conf 81* and Full FLuc ctr 53*.
Screening COc1ccc(-c2cc(-c3ccccc3)nc(SCC(=O)Nc3ncc(C)s3)c2C#N)cc1 returned Mdm2-MdmX inh 42, Beta cell apopt 15, PP1 inh 4, Calb FLC inconclusive, CSC inhib -1 and PP5 inh 4.
Screening CCCCCCN(C(=O)CCCCCN1C(=O)NC(c2ccc(-c3ccccc3)cc2)C(C(=O)OCc2ccccc2)=C1C)C(C(=O)NCCCC)c1ccccc1 (stereo not drawn) returned Mdm2-MdmX inh 16 and Calb FLC -5.
For Cc1csc(SCC(=O)Nc2sc3c(c2C#N)CCC3)n1 the results were Mdm2-MdmX inh -21, Beta cell apopt -1, PP1 inh 2, Calb FLC 14 and PP5 inh 4.
For O=C(NC1=NCCS1)c1cccc(OC(F)F)c1 the results were Mdm2-MdmX inh -109, Beta cell apopt 0, PP1 inh -1, Calb FLC 22 and PP5 inh 1.
`CCN1C(=O)c2cccc3c(NC(=O)c4ccc(S(=O)(=O)N(C)C)cc4)ccc1c23` gave Mdm2-MdmX inh 59*, Beta cell apopt -2, PP1 inh -2, Calb FLC 45, CSC inhib -4, PP5 inh 3, Mdm2 MdmX conf 33 and Full FLuc ctr 64*.
Screening COc1ccc(NC(=O)CSc2nc3c(sc4ccccc43)c(=O)n2CCCN2CCCC2)cc1 returned Mdm2-MdmX inh 98*, Beta cell apopt -3, PP1 inh 2, Calb FLC -22, CSC inhib 8, PP5 inh -2, Mdm2 MdmX conf 70* and Full FLuc ctr 23.
COc1ccccc1CCNC(=O)c1ccc(NC(=O)CC2SC(N3CCCC3)=NC2=O)cc1 (stereo not drawn) was read as Mdm2-MdmX inh 21, Beta cell apopt 0, PP1 inh -5, Calb FLC -4, CSC inhib -1 and PP5 inh 0.
Screening CC(=O)c1c[nH]c(C(=O)NCc2ccccc2Cl)c1 returned Mdm2-MdmX inh 2, Beta cell apopt 1, PP1 inh 2, Calb FLC -5, CSC inhib -7 and PP5 inh 1.
Screening CC(=O)c1ccccc1NC(=O)COC(=O)CSCC(=O)Nc1cc(C)on1 returned Mdm2-MdmX inh 6, Beta cell apopt -6, PP1 inh -5, Calb FLC -1, CSC inhib 34 and PP5 inh 0.
For COc1ccc(S(=O)(=O)N(C)C[C@H]2Oc3c(NC(=O)Nc4ccc(C(F)(F)F)cc4)cccc3C(=O)N([C@H](C)CO)C[C@@H]2C)cc1 the results were Mdm2-MdmX inh 52*, Beta cell apopt 13, CSC inhib 50 and Mdm2 MdmX conf 22.
COc1ccc(-c2oc3c(OC)c(OC)c(OC)c(O)c3c(=O)c2OC)cc1OC was read as Mdm2-MdmX inh 79*, Beta cell apopt 9, PP1 inh -2, Calb FLC 20, CSC inhib -9, PP5 inh 2, Mdm2 MdmX conf 87* and Full FLuc ctr 47*.
